These results are taken from PubChem BioAssay.

Results filed as inconclusive are left out. The source made the active and inactive calls.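 The calls were made as follows, unless noted: active = viability at or under a set limit in both replicates, limit being median viability minus 3 SD (cut at about 48% in these data, passing the limit was not always enough); inconclusive = at or under the limit in just one replicate; inactive = at or above the limit in both replicates.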

Test [1] is described as follows: Her2 expression decrease, cell viability multiplex – SKBR3 breast tumor cells, AlphaScreen, ATP viability, primary screen (AID 461;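 active = Her2 level under about 52% in both replicate screens, with viability over 70% of control, limit read from the data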;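 as to Her2 level: lower value means less Her2 protein in the cells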;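 as to viability: percent of carrier control wells set as 100% viability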). Particulars: SKBR3 Her2 protein level, 18-24 h, measured here: SKBR3 viability, ATP luminescence, at 10 µM.
The target of test [2] is Receptor tyrosine-protein kinase erbB-2 (Homo sapiens) (UniProt P04626). The test is described as above. Particulars: 18-24 h, at 10 µM, stronger effect = lower value.
Test [3] is described as follows: reduced viability of SK-BR-3 breast cancer cells – cell-based, 24 h, human, pilot screen (AID 572;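 active = viability at or below 10% of carrier control in both of two separate runs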;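 also: compound exposure lasted between 18 and 24 h rather than exactly 24 h; 100% = carrier-treated control wells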). Particulars: SK-BR-3 viability, CellTiter-Glo luminescence, at 10 µM, stronger effect = lower value.
A short description of test [4]: HUVEC growth inhibition – cell-based, human, primary screen (AID 575;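 active = viability at or below 30% in both replicate assays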;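 also: 100% = median of untreated cell wells with 0.1% DMSO on each plate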). Particulars: HUVEC proliferation, CellTiter-Glo luminescence, 72 h; at 10 µM; stronger effect = lower value. In general terms: ATP-based viability assays read luminescence as a measure of living cells.
Test [5] is described as follows: H69AR cell proliferation blockers – human, duplicate replicates, primary screen (AID 580).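 Also: 100% = mean luminescence of untreated wells and 0% = no signal.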 Particulars: H69AR lung tumor cells viability, ATP luminescence, 72 h; at 10 µM; stronger effect = lower value.
Test [6] in a line: MRP1 drug-resistance reversers in H69AR cells – cell-based, doxorubicin co-treatment, pilot screen (AID 601;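 active = viability loss from added drug above about 55%, and viability with drug at most 40%, in both replicates, limit read from the data, passing the limit was not always enough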). Particulars: CellTiter-Glo, 72 h, at 10 µM; for differential viability (reversal): stronger effect = higher value.
A short description of test [7]: yeast transport mutant growth inhibition pilot in 384-well plates, post-Golgi transport modulator project (AID 636; in the data active = inhibition above about 31%). Particulars: absorbance 615 nm, about 18 h, stronger effect = higher value.
Test [8] is described as follows: growth suppression of yeast trafficking mutant, preliminary HTS, modulators of trafficking downstream of Golgi apparatus project, 1536-format plate, OD 615 nm (AID 637; in the data active = inhibition above about 30%). Particulars: yeast transport mutant growth, absorbance 615 nm, 18 h; stronger effect = higher value.
Test [9] can be described thus: S. cerevisiae growth inhibition in permissive medium (OD615), pilot counter-assay for S. cerevisiae lifespan shortening project, permissive growth control (AID 705;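 active = growth inhibition above 25% in both replicates, a cutoff set 3 SD above the mean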). Particulars: OD615, 24 h, at 10 µM, stronger effect = higher value.
Test [10] is described as follows: S. cerevisiae growth inhibition in restrictive medium, OD615, pilot screen, restrictive growth control, yeast lifespan reduction project (AID 706;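 active = growth inhibition above a set limit, 3 SD over mean compound inhibition, in both replicates, cut at about 43% in these data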;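 also: modified DeaD lifespan yeast strain shifted to restrictive glucose medium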). Particulars: OD615, 48 h, at 10 µM, stronger effect = higher value.
Test [11] in a line: doxorubicin toxicity protection in MRP-1 cells – H69AR cells, CellTiter-Glo, duplicate, MRP-1 activator project, pilot screen (AID 807;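 active = viability increase at or above a cutoff of the median across tested compounds plus 3 SD, cut at about 8.5% in these data, passing the limit was not always enough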;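 also: compound pretreatment 18-22 h then 72 h combined with doxorubicin; 0% = doxorubicin alone and 100% = vehicle without doxorubicin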). Particulars: H69AR viability with doxorubicin, CellTiter-Glo luminescence; at 10 µM; stronger effect = higher value.
Test [12] is described as follows: viability of HCT116 without oncogenic beta-catenin – human colon tumor cells, pilot screen (AID 823;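 active = cell viability at or below a set limit in both duplicate runs, the limit being the all-compound median minus 4 SD, cut at about 23% in these data, passing the limit was not always enough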;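 also: 0% = wells killed by 20 µM Hyamine and 100% = untreated DMSO cell wells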). Particulars: HCT116 beta-catenin knockout viability, CellTiter-Glo, 60 h; at 10 µM; stronger effect = lower value.
Test [13] is described as follows: viability of PTEN-null HCT116 cells – cell-based, HCT116 clonal line, CellTiter-Glo, pilot screen (AID 824;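 active = viability at or below 27.92% in each of two runs, the all-compound median minus 4 SD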;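 also: 0% = 20 µM Hyamine control and 100% = vehicle cell control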). Particulars: HCT116 PTEN-deleted viability, 60 h, at 10 µM, stronger effect = lower value.
Test [14] is described as follows: RAM pathway blockade in budding yeast – dse1pr::URA3 reporter, 5-FOA selection, pilot screen (AID 869;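 active = inhibition over a set limit, the all-compound mean plus 3 SD, in both replicate runs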;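 also: 0% = DMSO wells with no growth and 100% = 10 µM 1-NA-PP1 with full growth; RAM network block rescues cells from 5-FOA so hits raise OD615 growth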). Particulars: S. cerevisiae dse1pr::URA3 5-FOA growth, OD615, 2 d; at 10 µM; stronger effect = higher value; strain carries analog-sensitive mutant Cbk1 kinase.
Test [15] is described as follows: RAM signaling pathway blockade in yeast – S. cerevisiae, Pdr1DBD-CYC8 efflux-inhibited sensitized strain, primary screen (AID 1298;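 active = RAM network inhibition above 8.4% in each of two replicates, 3 SD over the compound average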;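 also: 0% = DMSO untreated cells without growth and 100% = 10 µM 1-NA-PP1 full growth; higher means more yeast growth rescued from 5-FOA killing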). Particulars: S. cerevisiae cbk1-as DSE1-URA3 strain, 5-FOA growth OD615, 2 d; at 50 µM; stronger effect = higher value.
Setting [16] is: H69AR cells + 2 uM doxorubicin, measured here: viability with 2 uM doxorubicin, stronger effect = lower value.
[17] abbreviates: H69AR cells, compound alone cytotoxicity.

Receptor tyrosine-protein kinase erbB-2 (Homo sapiens), sequence (P04626 whole entry, looked up): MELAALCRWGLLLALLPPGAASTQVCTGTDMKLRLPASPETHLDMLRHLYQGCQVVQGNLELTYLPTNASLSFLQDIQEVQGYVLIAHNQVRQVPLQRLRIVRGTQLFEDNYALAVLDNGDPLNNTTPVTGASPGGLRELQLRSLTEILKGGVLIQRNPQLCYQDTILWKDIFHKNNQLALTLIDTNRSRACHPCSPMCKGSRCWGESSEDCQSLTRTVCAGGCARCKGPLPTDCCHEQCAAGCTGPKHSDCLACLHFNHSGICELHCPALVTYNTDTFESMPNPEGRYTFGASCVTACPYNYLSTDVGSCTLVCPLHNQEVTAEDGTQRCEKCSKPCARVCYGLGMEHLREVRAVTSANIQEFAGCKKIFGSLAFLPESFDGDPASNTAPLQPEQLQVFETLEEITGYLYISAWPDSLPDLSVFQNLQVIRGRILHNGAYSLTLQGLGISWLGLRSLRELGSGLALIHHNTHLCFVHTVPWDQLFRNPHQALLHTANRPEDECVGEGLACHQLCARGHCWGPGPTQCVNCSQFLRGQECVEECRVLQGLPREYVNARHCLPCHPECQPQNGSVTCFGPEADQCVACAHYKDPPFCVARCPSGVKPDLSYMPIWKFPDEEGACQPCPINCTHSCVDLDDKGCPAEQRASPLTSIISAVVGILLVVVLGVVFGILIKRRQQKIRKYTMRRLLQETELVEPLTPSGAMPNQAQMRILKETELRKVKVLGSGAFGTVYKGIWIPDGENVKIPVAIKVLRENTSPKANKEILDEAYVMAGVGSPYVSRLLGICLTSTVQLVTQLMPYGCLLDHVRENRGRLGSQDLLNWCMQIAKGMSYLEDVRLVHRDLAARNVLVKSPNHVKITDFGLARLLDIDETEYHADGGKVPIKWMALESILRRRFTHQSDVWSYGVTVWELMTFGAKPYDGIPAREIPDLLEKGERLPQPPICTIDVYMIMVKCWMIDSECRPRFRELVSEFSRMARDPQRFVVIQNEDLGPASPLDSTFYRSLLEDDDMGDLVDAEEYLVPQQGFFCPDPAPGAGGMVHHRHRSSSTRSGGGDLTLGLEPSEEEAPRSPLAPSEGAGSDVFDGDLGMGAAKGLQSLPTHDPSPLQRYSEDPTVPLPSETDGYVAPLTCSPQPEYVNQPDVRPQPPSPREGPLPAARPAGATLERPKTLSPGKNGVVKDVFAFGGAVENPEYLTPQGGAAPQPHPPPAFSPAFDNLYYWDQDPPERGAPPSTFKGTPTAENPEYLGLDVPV

Take `O=C(c1ccc2c(c1)OCCO2)N1CCCCC1`: the viability (commonly a read-out of living cells in per cent, often relative to untreated cells) in test [1] is 117%; in [3], 117% (inactive); in test [4], 91.8% (inactive); in test [5], 101% (inactive); in test [6] (setting [16]), 102%; in [6] (setting [17]), 101%. Also, the viability in [12] is 97.2% (inactive); in test [13], 97.4% (inactive). Further, the Her2 level in test [2] was 97% (inactive). The differential viability (reversal) in test [6] (H69AR cells + 2 uM doxorubicin) was -1.2% (inactive). The inhibition (commonly the change of the read-out against control, counted positive when it falls) is -0.91% (inactive) in [7], 0.17% (inactive) in test [8] and 0.88% (inactive) in test [14]. Also, the growth inhibition in test [9] is 3.7% (inactive); in [10], 6.82% (inactive). Also, the viability increase in test [11] was -1.22% (inactive). Further, the RAM network inhibition in test [15] was 5.28% (inactive).

For `COc1ccc(CN2C(=O)CN=C2Nc2ccc(C)cc2C)cc1`, the viability is 85% in test [1]; 85% (inactive) in test [3]; 103% (inactive) in test [4]; 84.9% (inactive) in [5]; 77.8% in test [6] (setting [16]); 84.9% in test [6] (setting [17]). For the same molecule, the results for the viability in [12] and in test [13] were 101% (inactive) and 89.4% (inactive), respectively. The Her2 level in test [2] is 91% (inactive). Also, the differential viability (reversal) in [6] (H69AR cells + 2 uM doxorubicin) was 7.04% (inactive). For the same molecule, the inhibition is -3.82% (inactive) in test [7], -0.73% (inactive) in test [8] and 3.82% (inactive) in test [14]. Moreover, the growth inhibition is -7.07% (inactive) in [9] and -12.2% (inactive) in [10]. In addition, the viability increase in test [11] was -1.49% (inactive). Moreover, in test [15], the RAM network inhibition is 5.11% (inactive).

As for `Cc1ccc(-c2cc(C(F)(F)F)n3nc(C(=O)N4CCCC4)cc3n2)cc1`, the viability in test [1] was 101%; in test [3] it was 101% (inactive); in test [4], 108% (inactive); in test [5], 111% (inactive); in test [6] (setting [16]), 100%; in test [6] (setting [17]), 111%. For the same molecule, the viability is 96.9% (inactive) in test [12] and 89% (inactive) in test [13]. For the same molecule, in test [2], the Her2 level was 84.5% (inactive). The differential viability (reversal) in [6] (H69AR cells + 2 uM doxorubicin) was 11.3% (inactive). Moreover, the inhibition in test [7] is -0.68% (inactive); in test [8], 3.65% (inactive); in test [14], 1.95% (inactive). Further, the results for the growth inhibition in test [9] and in [10] were -13.3% (inactive) and 1.45% (inactive), respectively. In test [11], the viability increase was -2.2% (inactive). Moreover, the RAM network inhibition in test [15] is 4.14% (inactive).

Take `CCOC(=O)C1CCN(c2c(NC3CCCc4ccccc43)c(=O)c2=O)CC1` (stereo not given): the viability is 82% in [1]; 82% (inactive) in test [3]; 106% (inactive) in test [4]; 87.7% (inactive) in [5]; 87.2% in [6] (setting [16]); 87.7% in [6] (setting [17]). Besides, the viability in test [12] was 102% (inactive); in test [13], 96.8% (inactive). Further, the Her2 level in test [2] is 106% (inactive). For the same molecule, the differential viability (reversal) in test [6] (H69AR cells + 2 uM doxorubicin) was 0.54% (inactive). In addition, the inhibition in [7] is 1.41% (inactive); in [8], 0.67% (inactive); in test [14] it was -0.155% (inactive). The growth inhibition in [9] was 6.77% (inactive); in [10] it was -3.4% (inactive). In addition, the viability increase in test [11] was -1.77% (inactive). Besides, the RAM network inhibition in test [15] is 0% (inactive).

Take `O=C(CC1(O)C(=O)Nc2ccccc21)c1ccc2c(c1)OCO2` (stereo not given): the viability in test [1] was 104%; in [3] it was 104% (inactive); in [4] it was 87.5% (inactive); in test [5], 76.3% (inactive); in [6] (setting [16]) it was 88.5%; in [6] (setting [17]), 76.3%. Moreover, the viability was 97.2% (inactive) in [12] and 96.5% (inactive) in test [13]. In addition, in [2], the Her2 level was 93.5% (inactive). In addition, the differential viability (reversal) in [6] (H69AR cells + 2 uM doxorubicin) is -12.3% (inactive). Besides, the figures for the inhibition in [7], in [8] and in test [14] were 0.78% (inactive), -3% (inactive) and 2.9% (inactive), respectively. Also, the growth inhibition in test [9] was -7.81% (inactive); in [10], -21.3% (inactive). In addition, the viability increase in test [11] was -2.13% (inactive). In addition, in test [15], the RAM network inhibition was 4.82% (inactive).
